Laboratory results from the supplement of paper PMC11865577.
Structures can show the parent of a compound that is named as a salt.

Tests used:
Experiment in all cases: normalised indicator fluorescence (fraction of RNA + indicator signal without compound); higher = less displacement of indicator (weaker competition)
Conditions in all cases: compound concentration: 5 uM, 30 min
hsa-mir-191 loop = tested on: hsa-mir-191 loop
Procedure, shortened: (§1)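 Compounds, each at about 5 uM final from 0.25 μL of 1 mM DMSO stock, were tested in 96-well plates for displacement of TO-PRO-1 or TO-PRO-3 from RNA in 20 mM phosphate pH 7.0, 20 mM NaCl, 80 mM KCl. Fluorescence was recorded after 30 min on an Infinite 200 PRO (excitation 485 or 620 nm). Reported values are averages of two independent experiments, calculated as indicator fluorescence minus the buffer-plus-indicator blank, divided by the RNA-plus-indicator signal without compound.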

hsa-mir-21 loop = tested on: hsa-mir-21 loop
Procedure, shortened: as §1

hsa-mir-221 loop = tested on: hsa-mir-221 loop
Procedure, shortened: as §1

hsa-mir-374a loop = tested on: hsa-mir-374a loop
Procedure, shortened: as §1

hsa-mir-6850 loop = tested on: hsa-mir-6850 loop
Procedure, shortened: as §1

[1] = indicator: TO-PRO-1 0.1 uM, RNA concentration: 0.1 uM
[2] = indicator: TO-PRO-3 0.5 uM, RNA concentration: 0.5 uM

SMILES | normalised indicator fluorescence (hsa-mir-191 loop; [1]) | normalised indicator fluorescence (hsa-mir-191 loop; [2]) | normalised indicator fluorescence (hsa-mir-21 loop; [1]) | normalised indicator fluorescence (hsa-mir-21 loop; [2]) | normalised indicator fluorescence (hsa-mir-221 loop; [1]) | normalised indicator fluorescence (hsa-mir-221 loop; [2]) | normalised indicator fluorescence (hsa-mir-374a loop; [1]) | normalised indicator fluorescence (hsa-mir-374a loop; [2]) | normalised indicator fluorescence (hsa-mir-6850 loop; [1]) | normalised indicator fluorescence (hsa-mir-6850 loop; [2])
CN(C)CCCN1c2ccccc2CCc2ccc(Cl)cc21 [Clomipramine hydrochloride] | 1 | 1.1 | 0.961 | 0.987 | 1.07 | 1.01 | 1.14 | 1.02 | 0.864 | 1.08
C[C@H]1[C@H](C)CC[C@]2(C(=O)O[C@@H]3O[C@H](CO[C@@H]4O[C@H](CO)[C@@H](O[C@@H]5O[C@H](C)[C@H](O)[C@@H](O)[C@H]5O)[C@H](O)[C@H]4O)[C@@H](O)[C@H](O)[C@H]3O)CC[C@]3(C)C(=CC[C@@H]4[C@@]5(C)C[C@@H](O)[C@H](O)[C@@](C)(CO)[C@@H]5CC[C@]43C)[C@H]12 [Asiaticoside] | 1.02 | 1.03 | 0.968 | 0.996 | 0.992 | 1.03 | 1.09 | 1.16 | 1.03 | 1.11
O=C(Nc1ccc2[nH]nc(-c3ccncc3)c2c1)[C@@H]1CCN(CC(=O)N2CCN(c3ccc(-c4ncccn4)cc3)CC2)C1 | 1.05 | 1.02 | 1.02 | 1 | 1.04 | 1 | 1.09 | 1.16 | 0.931 | 0.89
C[C@@H]1O[C@@H](O[C@@H]2[C@@H](O)[C@H](OCCc3ccc(O)c(O)c3)O[C@H](CO)[C@H]2OC(=O)/C=C/c2ccc(O)c(O)c2)[C@H](O)[C@H](O)[C@H]1O [Verbascoside] | 1.1 | 1.02 | 1.13 | 1.01 | 1.07 | 0.949 | 1.46 | 1.14 | 1.02 | 1.02
CN1CCN(c2ccc(C(=O)Nc3n[nH]c4ccc(Cc5cc(F)cc(F)c5)cc34)c(NC3CCOCC3)c2)CC1 [Entrectinib] | 1.11 | 1.04 | 1.04 | 1.04 | 1.04 | 1.18 | 1.09 | 1.56 | 1.01 | 1.03
COc1ccc(-c2nc(-c3cc(C(F)(F)F)cc(C(F)(F)F)c3)n(Cc3ccc(C(N)=O)cc3)c2-c2ccc(OC)cc2)cc1 [Apoptozole] | 0.992 | 1.01 | 1.01 | 1.03 | 1.05 | 1.21 | 1.06 | 1.36 | 0.966 | 0.976
CCNC(=O)c1noc(-c2cc(C(C)C)c(O)cc2O)c1-c1ccc(CN2CCOCC2)cc1 [Luminespib] | 1.08 | 1.05 | 1.03 | 1.02 | 1.06 | 1.05 | 1.04 | 1.15 | 1.01 | 1.06
CCc1oc2ccccc2c1C(=O)c1cc(Br)c(O)c(Br)c1 [Benzbromarone] | 0.976 | 1.01 | 0.927 | 1.05 | 1 | 1.09 | 1.16 | 1.34 | 0.95 | 1.04
COc1ccc(O)cc1 [4-Methoxyphenol] | 0.962 | 1.17 | 0.99 | 1.05 | 1.08 | 1.04 | 1.19 | 1.14 | 0.977 | 1.11
O=C(/C=C/C=C/c1ccc2c(c1)OCO2)N1CCCCC1 [Piperine] | 1.02 | 1.01 | 0.903 | 1.05 | 0.997 | 0.908 | 1.16 | 1.16 | 1.13 | 1.04
CC1=NN(c2ccccc2)C(=O)C1 [Edaravone] | 1.06 | 1.11 | 1.07 | 1.04 | 1.05 | 1.04 | 1.06 | 1.12 | 1.05 | 1.05
CC(C)N(CCCCOCC(=O)NS(C)(=O)=O)c1cnc(-c2ccccc2)c(-c2ccccc2)n1 [Selexipag] | 1.04 | 1.01 | 1.07 | 1.07 | 1.05 | 1.12 | 1.14 | 1.11 | 1.1 | 1.09
[I-].[K+] [Potassium iodide] | 1.06 | 1.08 | 1.11 | 1.03 | 1.08 | 1.03 | 1.21 | 1.05 | 1.07 | 1.07
Cc1cc(NC(=O)c2cccc(NC(=O)/C=C/CN(C)C)c2)ccc1Nc1nccc(-c2cccnc2)n1 | 1.03 | 1.05 | 0.972 | 1.01 | 1.04 | 1.02 | 1.08 | 1.05 | 1.06 | 0.942
NNC(=O)c1ccncc1 [Isoniazid] | 1.01 | 1.06 | 0.967 | 1.07 | 0.976 | 1.01 | 1.01 | 1.07 | 0.921 | 1.09
CC(=O)CCCCn1c(=O)c2c(ncn2C)n(C)c1=O [Pentoxifylline] | 1.05 | 1.01 | 1.02 | 1.04 | 1.01 | 1.02 | 1.04 | 0.959 | 0.943 | 0.997
COc1c(C)cnc(Cn2cnc3c(Cl)nc(N)nc32)c1C | 1.04 | 1.04 | 0.99 | 1.04 | 1.01 | 1.06 | 1.19 | 1.09 | 1.02 | 1.05
COC1=C(OC)C(=O)C(CCCCCCCCCCO)=C(C)C1=O [Idebenone] | 1.04 | 1.05 | 0.937 | 1.04 | 1.02 | 1.04 | 1.04 | 1.03 | 0.917 | 1.02
Oc1ccc(OCc2ccccc2)cc1 [Monobenzone] | 0.997 | 1.15 | 0.955 | 1.11 | 1.03 | 1.17 | 1.27 | 1.27 | 0.909 | 1.06

SMILES | normalised indicator fluorescence (hsa-mir-191 loop; [1]) | normalised indicator fluorescence (hsa-mir-191 loop; [2]) | normalised indicator fluorescence (hsa-mir-21 loop; [1]) | normalised indicator fluorescence (hsa-mir-21 loop; [2]) | normalised indicator fluorescence (hsa-mir-221 loop; [1]) | normalised indicator fluorescence (hsa-mir-221 loop; [2]) | normalised indicator fluorescence (hsa-mir-374a loop; [1]) | normalised indicator fluorescence (hsa-mir-374a loop; [2]) | normalised indicator fluorescence (hsa-mir-6850 loop; [1]) | normalised indicator fluorescence (hsa-mir-6850 loop; [2])
CN(C)C[C@@H]1CCn2cc(c3ccccc32)C2=C(C(=O)NC2=O)c2cn(c3ccccc23)CCO1 [Ruboxistaurin hydrochloride] | 1.1 | 1.04 | 0.991 | 1.01 | 1 | 1.12 | 1.03 | 1.24 | 0.894 | 0.897
Oc1ccc(OC2CCCCO2)cc1 (stereo not drawn) [Deoxyarbutin] | 1.11 | 1.06 | 1.03 | 1.06 | 1.03 | 1.1 | 1.03 | 1.13 | 0.979 | 1
Nc1ncnc2c1ncn2[C@@H]1O[C@H](CO)[C@@H](O)[C@@H]1O [Vidarabine] | 1.03 | 1.07 | 1.03 | 1.04 | 1.03 | 1.04 | 1.16 | 1.15 | 1 | 1.06
COc1ccc(C(=C2C(=O)Nc3ccccc32)c2ccc(OC)cc2)cc1 | 1 | 1.03 | 0.92 | 1.03 | 1.1 | 1.09 | 1.08 | 1.15 | 0.944 | 1.03
Cc1oncc1C(=O)Nc1ccc(C(F)(F)F)cc1 [Leflunomide] | 0.986 | 0.97 | 0.91 | 1.03 | 1 | 1.11 | 1.11 | 1.36 | 0.838 | 1.01
CCc1cc(C(N)=S)ccn1 [Ethinamide] | 1.07 | 1.01 | 1.1 | 1.04 | 1.04 | 1.07 | 1.18 | 1.2 | 1.04 | 1.05
CC1(C)C=Cc2c(ccc3c2OC[C@@H](c2ccc(O)cc2O)C3)O1 [Glabridin] | 1.07 | 1.05 | 1.05 | 1.03 | 1.04 | 1 | 1.13 | 1.2 | 0.981 | 1.01
NC(=O)c1ccc(N(C(N)=O)c2c(F)cccc2F)nc1-c1ccc(F)cc1F | 0.984 | 1.01 | 0.905 | 1.02 | 1.06 | 0.999 | 1.15 | 1.19 | 0.94 | 1.03
CC(=O)Oc1c(C)c(C)c2c(c1C)CCC(C)(CCC[C@H](C)CCC[C@H](C)CCCC(C)C)O2 (stereo partly drawn) [Vitamin E Acetate] | 1.01 | 1.05 | 0.923 | 1.04 | 1.1 | 1.05 | 1.01 | 1.02 | 0.957 | 1.02
O=[N+]([O-])c1ccc(-c2nc(-c3ccc(F)cc3)c(-c3ccncc3)[nH]2)cc1 | 1.06 | 1.03 | 0.973 | 1.03 | 1.16 | 1.03 | 1.59 | 1.15 | 0.975 | 1.03
O=C(NC(Cc1cc(=O)[nH]c2ccccc12)C(=O)O)c1ccc(Cl)cc1 (stereo not drawn) [Rebamipide] | 1.07 | 1.14 | 0.99 | 1.03 | 1.08 | 1.04 | 1.1 | 1.13 | 1.19 | 1.03
C[S+]([O-])c1ccc(-c2nc(-c3ccc(F)cc3)c(-c3ccncc3)[nH]2)cc1 (stereo not drawn) | 0.969 | 1.02 | 1.05 | 1.02 | 1.01 | 1.05 | 1.07 | 1.04 | 1.08 | 1.04
COc1nc(-c2ccc3c(c2)OCO3)n(-c2ccc(NC(=O)CSc3ccccc3)cc2)n1 [SecinH3] | 1.09 | 1.02 | 0.961 | 1.2 | 1.02 | 1.1 | 1.01 | 1.12 | 1 | 0.992
CC(=O)O[C@H]1C[C@@]2(C)[C@@H](C[C@@H](O)[C@H]3[C@@]4(C)CC[C@@H](O)[C@@H](C)[C@@H]4CC[C@@]32C)/C1=C(\CCC=C(C)C)C(=O)O [Fusidine] | 0.992 | 1.01 | 0.976 | 1.08 | 1.04 | 1.02 | 1.15 | 1.21 | 1.06 | 1.06
N=C(NCCCCCCNC(=N)NC(=N)Nc1ccc(Cl)cc1)NC(=N)Nc1ccc(Cl)cc1 [Chlorhexidine hydrochloride] | 1.01 | 0.962 | 0.896 | 1 | 1.01 | 0.981 | 1.06 | 1.05 | 0.906 | 1.04
CC(C)c1cc(C(C)C)c(CC(=O)NS(=O)(=O)Oc2c(C(C)C)cccc2C(C)C)c(C(C)C)c1 [Avasimibe] | 1.05 | 1.12 | 0.952 | 1.08 | 1.05 | 1.03 | 1.08 |  | 0.985 | 0.948
COC1=C2C[C@@H](C)C[C@H](OC)[C@H](O)[C@@H](C)/C=C(\C)[C@H](OC(N)=O)[C@@H](OC)/C=C\C=C(/C)C(=O)NC(=CC1=O)C2=O [Geldanamycin] | 1.09 | 1.08 | 1.04 | 1.05 | 1.04 | 1.09 | 1.11 | 1.31 | 1.09 | 1.02
CO[C@@H]1[C@H](N(C)C(=O)c2ccccc2)C[C@H]2O[C@]1(C)n1c3ccccc3c3c4c(c5c6ccccc6n2c5c31)C(=O)NC4 [Midostaurin] | 1.16 | 1.04 | 1.09 | 1.06 | 1.18 | 0.972 |  | 1.43 | 1.02 | 1.02
